The text below walks through data of publication PMC8384837, “Expanding the binding specificity for RNA recognition by a PUF domain”.

Holding throughout (experiment): yeast three-hybrid, YBZ-1, SC-Leu-His + 0.5 mM 3-AT, 4 days
Common to all, as to conditions: tags: N-Gal4 AD-HA kept; label: inside an RPR1-promoter hybrid RNA with tandem MS2 sites; ssRNA

One assay concerns the target PUM1 PUF domain R7-EFS (Homo sapiens, UniProt Q14671 828-1176, S1079E;N1080F;E1083S). Put shortly: (§1)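 Pumilio-1 PUF domain libraries, randomized at the three base-contacting residues of each repeat, were co-expressed with matching RNA elements from a centromeric plasmid in strain YBZ-1, which carries a LexA–MS2 coat fusion and a HIS3 reporter. Transformants grew for four days on SC-Leu (input) or on SC-Leu-His + 0.5 mM 3-AT (selection), and the repeat regions were PCR-amplified and Illumina-sequenced. The interaction score is the log change in variant frequency from input to selection. That logarithm is base 2, with a pseudocount of 1 where a variant was absent.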

Another assay has as its target PUM1 PUF domain R3-EWV (Homo sapiens, UniProt Q14671 828-1176, C935E;R936W;Q939V). In a few lines:
as §1

Another assay has as its target PUM1 PUF domain R3-YCG (Homo sapiens, UniProt Q14671 828-1176, C935Y;R936C;Q939G). Put shortly:
as §1

The target in the next assay is PUM1 PUF domain R3-GWP (Homo sapiens, UniProt Q14671 828-1176, C935G;R936W;Q939P). Put shortly: as §1
A further assay has as its target PUM1 PUF domain R3-AIE (Homo sapiens, UniProt Q14671 828-1176, C935A;R936I;Q939E). Put shortly:
as §1

The target in another assay is PUM1 PUF domain R7-TVW (Homo sapiens, UniProt Q14671 828-1176, S1079T;N1080V;E1083W). In a few lines:
as §1

The next assay concerns the target PUM1 PUF domain R1-QRR (Homo sapiens, UniProt Q14671 828-1176, S863Q;Q867R). In a few lines: as §1
Another assay concerns the target PUM1 PUF domain R1-VKR (Homo sapiens, UniProt Q14671 828-1176, S863V;R864K;Q867R). In a few lines: as §1
The target in the next assay is PUM1 PUF domain R1-RKV (Homo sapiens, UniProt Q14671 828-1176, S863R;R864K;Q867V). Put shortly:
as §1

For another assay, the target named is PUM1 PUF domain R4-DWA (Homo sapiens, UniProt Q14671 828-1176, N971D;H972W;Q975A). In a few lines: as §1

As for “GGCUAGAACUAGUGGAUCCCCCGGCGCCCGGCGGCUCGAGCCCGGGUAAGUCUAAAUAGUCUGCAUGCCGCCGGGCGCCAUGCCUGCAGGUCGACUCUAGAAAACAUG”, the binding signal with PUM1 PUF domain R7-EFS was 2.94 log2 enrichment (interaction score).
On to “GGCUAGAACUAGUGGAUCCCCCGGCGCCCGGCGGCUCGAGCCCGGGUAAGUGUAAGUAGUCUGCAUGCCGCCGGGCGCCAUGCCUGCAGGUCGACUCUAGAAAACAUG”, for which the binding signal with PUM1 PUF domain R3-EWV is 2.9 log2 enrichment (interaction score); in the assay with PUM1 PUF domain R3-YCG, 4.58 log2 enrichment (interaction score); in the assay with PUM1 PUF domain R3-GWP, 5.41 log2 enrichment (interaction score); in the assay with PUM1 PUF domain R3-AIE, 2.83 log2 enrichment (interaction score).
“GGCUAGAACUAGUGGAUCCCCCGGCGCCCGGCGGCUCGAGCCCGGGUAAGUUUAAAUAGUCUGCAUGCCGCCGGGCGCCAUGCCUGCAGGUCGACUCUAGAAAACAUG”: the binding signal with PUM1 PUF domain R7-TVW is 3 log2 enrichment (interaction score).
As for “GGCUAGAACUAGUGGAUCCCCCGGCGCCCGGCGGCUCGAGCCCGGGUAAGUGUAAAUUGUCUGCAUGCCGCCGGGCGCCAUGCCUGCAGGUCGACUCUAGAAAACAUG”, the binding signal was 1.96 log2 enrichment (interaction score) with PUM1 PUF domain R1-QRR, 1.61 log2 enrichment (interaction score) with PUM1 PUF domain R1-VKR and 3.41 log2 enrichment (interaction score) in the assay with PUM1 PUF domain R1-RKV.
Take “GGCUAGAACUAGUGGAUCCCCCGGCGCCCGGCGGCUCGAGCCCGGGUAAGUGUACAUAGUCUGCAUGCCGCCGGGCGCCAUGCCUGCAGGUCGACUCUAGAAAACAUG”: the binding signal with PUM1 PUF domain R4-DWA was 5.13 log2 enrichment (interaction score).
